# CCHF vOTU inh-1 – CCHFV vOTU protease inhibition. Pep-AMC fluorescence. 370,000 tested, 0.55% active. inhibition, % at 11.5 µM. AID 651958; further: 0% = vehicle wells with enzyme and 100% = no enzyme wells
# SARS 3CLpro inh-1 – SARS-CoV 3CLpro protease inhibition; P0C6X7; recombinant SARS-CoV 3CLpro, quenched FRET peptide cleavage; inhibition, % at 6 µM; 290,000 tested, 0.14% active; AID 1706; in the data active means inhibition above about 12%
# RecA intein inh – blocks M. tuberculosis RecA intein splicing | P9WHJ3 | cell-free RecA intein splicing, fluorescence | inhibition, % (concentration not given with the values) | 290,000 tested, 0.75% active | AID 2221; in the data active means inhibition above about 30%;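 further: 0% = vehicle wells and 100% = reference inhibitor control wells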
# DUSP3 inh – inhibitors of human VHR1 phosphatase (DUSP3); P51452; recombinant VHR phosphatase, pNPP absorbance; inhibition, % at 13.3 µM; 290,000 tested, 0.52% active; AID 1654; in the data active means inhibition above about 50%
# Target sequence (P51452 whole entry, looked up): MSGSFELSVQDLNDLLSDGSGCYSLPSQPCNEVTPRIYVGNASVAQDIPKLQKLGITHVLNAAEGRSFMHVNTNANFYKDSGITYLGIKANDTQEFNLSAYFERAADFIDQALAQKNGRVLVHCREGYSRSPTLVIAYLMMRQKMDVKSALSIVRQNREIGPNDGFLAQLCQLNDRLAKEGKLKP
# SARS 3CLpro inh-2 – confirmation of SARS coronavirus 3C-like protease inhibitors; shares compounds with SARS 3CLpro inh-1; QFRET protease activity assay, 3CLpro; inhibition, % at 6 µM; 380 tested, 36% active; AID 1879; in the data active means inhibition above about 13%
# GFP chromo cs – counter-screen: blocks GFP chromophore formation | shares compounds with RecA intein inh | cell-free GFP chromophore formation, fluorescence | EC50, µM | 2,100 tested, 83% active | AID 434968; call rule not given here
# CCHF vOTU inh-2 – confirmation of CCHF virus vOTU protease inhibitors. shares compounds with CCHF vOTU inh-1. Recombinant CCHFV vOTU, Pep-AMC fluorescence. inhibition, % at 11.5 µM. 1,900 tested, 17% active. AID 686976
# The depositor's hits bear a star; x = not tested or not shown. Rows were chosen to be rich in hits. Some 1.5% of all compounds tested hit in one or more screens of this group. Unless noted, no stated cut-off is given here; in the data, active means inhibition above about 30%; inactive means the rest.
SMILES,CCHF vOTU inh-1,SARS 3CLpro inh-1,RecA intein inh,DUSP3 inh,GFP chromo cs,others
CCOC1(OCC)C(c2ccc(N)cc2)C(C#N)(C#N)C1(OCC)OCC (stereo not given),13,1,x,30,x,
N=c1c(C(=O)NC2CCCCC2)cc2c(=O)n3ccccc3nc2n1CCc1ccccc1,-40,-4,-97,12,x,
CC(=O)N(C1=C(Cl)C(=O)c2ccccc2C1=O)C1CCCCC1,100*,0,92*,5,1.3*,CCHF vOTU inh-2=98*
Nc1ccc(N2CCCCC2)c2nonc12,111*,6,75*,16,11*,CCHF vOTU inh-2=34*
O=C1CCC/C1=C/Nc1ccc(Cl)cc1,19,7,0,24,x,
Nc1sc(Cc2ccccc2)cc1C(=O)NC1CCCCC1,13,x,x,x,x,
COC(CN(C(=O)CCl)C(C(=O)NC1CCCCC1)c1ccccc1C)OC (stereo not given),-17,1,25,1,x,
CN1CCN(C2=C(Cl)C(=O)N(C3CCCCC3)C2=O)CC1,7,0,1,1,x,
COC1C(OC(=O)c2ccc(C)[nH]2)C(O)C(Oc2ccc3c(O)c(NC(=O)c4ccc(O)c(CC=C(C)C)c4)c(=O)oc3c2Cl)OC1(C)C (stereo not given),38*,13*,x,28,x,SARS 3CLpro inh-2=11;CCHF vOTU inh-2=16
COc1cc2c(cc1OC)C(c1cc(Br)ccc1F)N(C(=O)CCl)CC2 (stereo not given),-15,22*,86*,7,4.5*,SARS 3CLpro inh-2=34*
COc1cccc(OCc2cc(C(=O)N(C)C3CC(C)(C)NC(C)(C)C3)no2)c1,-6,4,-3,24,x,
CCOc1cc(/C=C2\C(=O)N(CCC#N)N=C2C)ccc1OCC(N)=O,44*,1,88*,-3,9.3*,CCHF vOTU inh-2=-24
CC(C)C[C@@H]1COc2cc(N3CCC[C@H]3CO)ccc2S(=O)(=O)N1,-2,x,x,x,x,
O=C1C=C(Nc2cccc3cccnc23)c2ccccc2C1=O,38*,1,90*,16,3.6*,CCHF vOTU inh-2=29
O=C1N(Cc2ccccc2)c2ccccc2C12CCCc1sc(CCc3ccccc3)nc12 (stereo not given),5,x,x,x,x,
CN1CCN(C(=O)C2CCN(c3ncnc4c3nc3n4CCCCC3)CC2)CC1,-4,-1,0,11,x,
O=C1N(Cc2ccccc2)c2ccc(Br)cc2[C@]12C[C@H](O)CO2,14,x,x,x,x,
Cc1cc(C(=O)c2ccccc2)c(NC(=O)CCl)s1,32*,76*,58*,-10,17*,SARS 3CLpro inh-2=81*;CCHF vOTU inh-2=-1
CCc1cc2c(=O)oc(-c3ccc(F)cc3)nc2s1,-6,3,6,18,x,
CCc1nnc(NS(=O)(=O)c2ccc(NS(=O)(=O)c3ccccc3[N+](=O)[O-])cc2)s1,-3,-1,-3,-7,x,
CCCCNC1=CC(=O)C(=O)c2ccccc21,35*,4,97*,8,0.98*,CCHF vOTU inh-2=68*
CCOc1ccc(S(=O)(=O)N2CCc3ccccc3C2)cc1,-3,-3,3,23,x,
COc1ccc(C2C(O)C(c3c[nH]c4ccccc34)=NN2C(=O)CCl)cc1 (stereo not given),-19,61*,87*,-1,2.3*,SARS 3CLpro inh-2=78*
O=C(Nc1ccc(OCC(F)(F)C(F)F)c(C(F)(F)F)c1)c1ccccc1,18,12,0,x,x,
Cc1cc(N/N=C/c2ccc(O)c(C)c2O)nc(-c2ccccc2O)n1,2,2,47*,-24,>38,
SMILES,CCHF vOTU inh-1,SARS 3CLpro inh-1,RecA intein inh,DUSP3 inh,GFP chromo cs,others
Cn1c(=O)c2c(-c3ccccc3)n(-c3ccc(N)cc3)cc2n(C)c1=O,98*,x,x,x,x,CCHF vOTU inh-2=92*
COc1ccc(C2C(C#N)=C(N)Oc3n[nH]c(C)c32)cc1CSc1ccccn1 (stereo not given),13,-1,81*,-6,17*,
CCOc1ccc(N2CC(C(=O)Nc3ccc(S(=O)(=O)N4CCCCC4)cc3)CC2=O)cc1 (stereo not given),1,x,1,x,x,
Cc1ccc2c(c1)c1c(n2CC(O)CN2CCCCCC2)CCCC1 (stereo not given),35*,20*,44*,-10,>38,SARS 3CLpro inh-2=0;CCHF vOTU inh-2=-1
COc1ccc(/C=C2/C(=O)N(c3ccccc3)N=C2C)cc1OC,93*,5,43*,-12,9*,CCHF vOTU inh-2=-20
O=C(Nc1ccccc1)NN(C(=O)CCl)c1ccccc1,14,32*,68*,-16,15*,SARS 3CLpro inh-2=36*
Cc1cccc(C)c1OCC(=O)NNC(=S)NC(=O)C1CC1,17,1,1,14,x,
O=C(O)c1cccc(NS(=O)(=O)c2ccc3c(c2)C(=O)c2ccccc2C3=O)c1,10,2,27,12,x,
CCCCOc1ccc(Nc2cc(Cl)ccc2C(=O)O)cn1,37*,8,5,20,x,SARS 3CLpro inh-2=7;CCHF vOTU inh-2=-4
COc1cc(C(=O)C(=O)N2CCC(Cc3ccccc3)CC2)cc2ccccc12,4,x,x,x,x,
COc1ccc(-n2c(SC/C=C/c3ccccc3)nnc2-c2cccs2)cc1,4,x,x,x,x,
COc1ccccc1OCCNC(=O)CN1C(=O)NC2(CCCC2)C1=O,11,x,x,x,x,
NS(=O)(=O)c1ccc(Nc2ccc([N+](=O)[O-])c3nonc23)cc1,31*,15*,14,11,x,SARS 3CLpro inh-2=6;CCHF vOTU inh-2=17
CCN(CC)c1ccc(/C=N/NC(=O)c2nnn(-c3nonc3N)c2C(C)C)c(O)c1,31*,14*,-4,2,x,SARS 3CLpro inh-2=3;CCHF vOTU inh-2=-20
O=C1c2cccc(NCCCNCCO)c2C(=O)c2cccc(NCCCNCCO)c21,22,x,x,x,x,
Cc1ccc(C(=O)NC(=S)NNS(=O)(=O)c2ccc(C)cc2)cc1,-1,-2,41*,-14,>38,
O=C(Cn1cncn1)N/N=C/c1ccccc1O,3,5,-7,-8,x,
CCOC(=O)[C@]12CCCC=C1N(CCCOC)C(=O)[C@@H]2CC(=O)NCCc1ccccc1OC,10,x,x,x,x,
CCOC(=O)c1c(NC(=O)c2ccco2)n(C2CCCCC2)c2nc3ccccc3nc12,12,3,55*,21,21*,
O=C(NCC1CCCO1)c1ccc(CSCc2cccc(F)c2)o1 (stereo not given),-2,2,0,10,x,
Cc1ccc(S(=O)(=O)/N=C2\C=C(Nc3cccc(C(=O)O)c3)C(=O)c3ccccc32)cc1,105*,14*,95*,15,0.51*,SARS 3CLpro inh-2=8;CCHF vOTU inh-2=99*
Cc1ccc(C2CC(c3cccs3)=NN2C(=O)CCl)cc1 (stereo not given),10,55*,82*,-9,3.8*,SARS 3CLpro inh-2=70*
O=C(C(Cl)Cl)N1c2ccccc2OCC1c1ccccc1 (stereo not given),4,-4,72*,7,35*,
CN(C)C(=O)Oc1cccc(OCc2n(C)c3ccccc3[n+]2C)c1,1,4,-1,7,x,
COc1ccc(CN=Cc2c(C(=O)O)[nH]c3ccccc23)cc1,0,4,-9,38,x,
